Source: PubChem
AmpC no deterg: blocks E. coli AmpC beta-lactamase in detergent-free assay; AmpC nitrocefin hydrolysis, absorbance 480 nm, 0.0001% Triton; P00811; 0.52% of 330,000 active; Potency, µM (highest dose often 57.1 µM), inactives show at the top dose activity change, negative = inhibition, most hits filed as inhibitors; AID 485341;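 note: potency is the fitted concentration of half-maximal effect; plate controls were no compound for no effect and no enzyme for full effect; nearly all actives have a fitted effect of over 20% in size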
Target sequence (P00811 whole entry, looked up): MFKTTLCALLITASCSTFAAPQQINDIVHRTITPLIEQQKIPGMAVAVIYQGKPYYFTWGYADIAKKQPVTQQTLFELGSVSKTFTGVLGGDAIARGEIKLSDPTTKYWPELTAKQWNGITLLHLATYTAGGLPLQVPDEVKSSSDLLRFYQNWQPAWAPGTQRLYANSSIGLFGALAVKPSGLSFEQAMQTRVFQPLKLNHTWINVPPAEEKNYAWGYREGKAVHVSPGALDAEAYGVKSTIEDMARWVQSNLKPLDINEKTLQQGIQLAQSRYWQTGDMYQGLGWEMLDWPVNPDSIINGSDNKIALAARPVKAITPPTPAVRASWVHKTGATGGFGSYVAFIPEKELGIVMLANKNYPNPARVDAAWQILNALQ
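AmpC (5.3 nM in the dispensed reagent) in 20 mM phosphate pH 7.0 with 0.01% (detergent screen) or 0.0001% Triton X-100 was preincubated with compounds for 15 min at room temperature. Nitrocefin was then added from an 800 uM solution, and hydrolysis was followed at 480 nm.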
AmpC inh detg: inhibitors of E. coli AmpC beta-lactamase with detergent; AmpC hydrolysis of nitrocefin, absorbance 480 nm, 0.01% Triton; Potency, µM (titrated, usually from 114 µM), for inactives: top-dose activity change, negative = inhibition, hits mostly inhibitors; 0.041% of 370,000 active;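 note: potency is the fitted concentration of half-maximal effect; 0% = no-compound wells and -100% = no-enzyme wells; nearly all actives have a fitted effect of over 25% in size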
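20 mM phosphate pH 7.0 + 0.01% (detergent screen) or 0.0001% Triton X-100; 5.3 nM AmpC reagent; cpd preinc 15 min RT; nitrocefin (800 uM stock) to start; A480 q20 s × 4 min; Activity was normalised to no-enzyme and no-compound control wells.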
LmPK inhibitor: LmPK (Leishmania mexicana) enzyme inhibition; Potency, µM (doses to about 57.5 µM), without a hit: at the highest dose activity change, negative = inhibition, hits mostly inhibitors; Q27686; 0.37% of 290,000 active; purified LmPK, Kinase-Glo ATP luminescence, 1 h; note: potency is the fitted concentration of half-maximal effect; % is set by controls: 0 for no effect and ±100 for the full control effect
Target sequence (Q27686 whole entry, looked up): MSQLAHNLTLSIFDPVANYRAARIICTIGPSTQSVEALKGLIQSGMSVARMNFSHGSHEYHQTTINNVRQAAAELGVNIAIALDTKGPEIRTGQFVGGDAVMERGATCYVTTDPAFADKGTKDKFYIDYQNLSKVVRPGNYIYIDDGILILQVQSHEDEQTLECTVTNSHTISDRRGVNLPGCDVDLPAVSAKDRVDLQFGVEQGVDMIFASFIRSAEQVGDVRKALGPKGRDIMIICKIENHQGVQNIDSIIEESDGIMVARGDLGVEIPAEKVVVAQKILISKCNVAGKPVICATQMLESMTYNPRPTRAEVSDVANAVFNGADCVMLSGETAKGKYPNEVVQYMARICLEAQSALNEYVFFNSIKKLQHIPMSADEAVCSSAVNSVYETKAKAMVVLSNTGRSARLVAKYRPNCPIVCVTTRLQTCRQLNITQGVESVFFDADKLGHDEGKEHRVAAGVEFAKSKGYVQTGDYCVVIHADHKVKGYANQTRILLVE
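qHTS format; LmPK 0.1 nM; substrates PEP 0.5 mM and ADP 0.1 mM. One-hour room-temperature incubation, then coupled luciferase luminescence; 0.5 nM enzyme wells mark activation.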
Giardia FBPA inh-1: Giardia lamblia aldolase inhibition; A8B2U2; purified Giardia FBPA; Potency, µM (series often up to 59.6 µM), for inactives: at the highest dose activity, negative = inhibition, actives largely listed as inhibitors; 0.71% of 290,000 active; note: potency is the fitted concentration of half-maximal effect; % is set by controls: 0 for no effect and ±100 for the full control effect; nearly all actives have a fitted effect of over 55% in size
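40 nM FBPA preincubated 10 min at RT with compound (up to 57.5 uM final), then substrate plus GAPDH/TPI/NAD/arsenate coupling and diaphorase/resazurin added. Fluorescence read after 20 min at RT, 525/598 nm.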
RE007 growth inh: less growth of the S. pombe RE007 Vpr strain. S. pombe RE007 Vpr strain, BacTiter-Glo ATP luminescence, 24 h. Potency, µM (series often up to 92.2 µM), inactives show at the highest dose activity change, negative = less growth, hits mostly inhibitors. 0.21% of 360,000 active; active = well fitted falling curve with a large enough effect; inconclusive = small, poorly fitted or top-dose-only effect; inactive = no such curve, though single readings can be large or run the other way; note: potency is the fitted concentration of half-maximal effect; % is set by controls: 0 for no effect and ±100 for the full control effect; nearly all actives have a fitted effect of over 50% in size
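Fission yeast strain RE007, carrying one chromosomally integrated HIV-1 vpr copy, was seeded at OD 0.01 in PMG+AL medium with 23 nL pinned compound. After 24 h at 30 °C and 99% humidity, viability was read by BacTiter-Glo luminescence.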
Tb PYK inh: T. brucei pyruvate kinase inhibition; Q57TT1; TbPYK enzyme, Kinase-Glo Plus ATP luminescence, 45 min; Potency, µM (doses to about 76.8 µM), inactives show at the highest dose activity, negative = inhibition, usual class: inhibitors; 0.12% of 410,000 active; note: potency is the fitted concentration of half-maximal effect; % is set by controls: 0 for no effect and ±100 for the full control effect; nearly all actives have a fitted effect of over 50% in size
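Quantitative HTS: titrated library compounds versus trypanosomal pyruvate kinase in TEA buffer (pH 7.2) containing KCl, MgCl2, BSA and Tween-20. Reactions were initiated with ADP, 130 uM final. Kinase-Glo Plus luminescence was read after 45 min at RT.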
LmPK inh confirm: Blocks LmPK activity, confirmation assay | purified LmPK, Kinase-Glo ATP luminescence, 1 h | 40% of 150 active | Potency, µM (highest dose often 57.5 µM), for the others: at the top dose activity change, negative = inhibition, actives largely listed as inhibitors | shares compounds with LmPK inhibitor;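 active = compounds giving a full or partial concentration-response curve, as inhibitors or activators; inconclusive = weak, top-dose-only or unclear curve responses; inactive = no response at any tested dose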
Giardia growth: inhibitors of Giardia lamblia growth; 5% of 1,500 active; Giardia lamblia trophozoite growth inhibition; Potency, µM (series often up to 57.5 µM), inactives show at the top dose activity change, negative = inhibition, usual class: inhibitors; shares compounds with Giardia FBPA inh-1;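 note: potency is the fitted concentration of half-maximal effect; trophozoites exposed to compound for 48 h at 37 °C; % is set by controls: 0 for no effect and ±100 for the full control effect; nearly all actives have a fitted effect of over 70% in size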
Mammalian tox: counter-screen for Giardia aldolase inhibitors: mammalian cell toxicity; shares compounds with Giardia FBPA inh-1; mammalian cell viability counter-screen, qHTS; Potency, µM (top dose mostly 57.5 µM), inactives show at the highest dose viability change, negative = toxicity, actives largely listed as inhibitors; 4% of 1,500 active;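 note: Chinese hamster ovary cells used as mammalian cytotoxicity surrogate; viability measured as cellular ATP by luminescence; potency is the fitted concentration of half-maximal effect; compound exposure lasted 48 h before reading; % is set by controls: 0 for no effect and ±100 for the full control effect; nearly all actives have a fitted effect of over 60% in size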
Giardia FBPA inh-2: confirmation of Giardia fructose-bisphosphate aldolase inhibitors. shares compounds with Giardia FBPA inh-1. purified Giardia aldolase enzyme activity, qHTS. Potency, µM (series often up to 57.5 µM), inactives show top-dose activity change, negative = inhibition, usual class: inhibitors. AID 2787. 5% of 1,500 active; note: potency is the fitted concentration of half-maximal effect; % is set by controls: 0 for no effect and ±100 for the full control effect; nearly all actives have a fitted effect of over 45% in size
Rabbit aldolase: selectivity test for Giardia aldolase inhibitors: rabbit aldolase; shares compounds with Giardia FBPA inh-1; Rabbit muscle FBPA enzyme inhibition, selectivity counter-screen; Potency, µM (highest dose often 57.5 µM), inactives show at the highest dose activity, negative = inhibition, most hits filed as inhibitors; 4% of 1,500 active; note: potency is the fitted concentration of half-maximal effect; % is set by controls: 0 for no effect and ±100 for the full control effect; nearly all actives have a fitted effect of over 60% in size
GAPDH counter: GAPDH inhibition flagged for Giardia aldolase hits; AID 2795; shares compounds with Giardia FBPA inh-1; Potency, µM (top dose mostly 57.5 µM), without a hit: at the highest dose activity change, negative = inhibition, most hits filed as inhibitors; 6% of 1,500 active; GAPDH coupling enzyme counterscreen, biochemical, qHTS; note: potency is the fitted concentration of half-maximal effect; % is set by controls: 0 for no effect and ±100 for the full control effect; nearly all actives have a fitted effect of over 55% in size
Numbers without * were called inactive; ? = inconclusive; . = no result shown; [ ] = remark or other dose. Most compounds without a hit are left out; they make up all but 1.4% or so of the library. Unless noted, calls come from the whole dose curve; as a rule, active = well fitted curve in the direction sought with a large enough effect; inconclusive = small, poorly fitted or top-dose-only effect, or another doubt; inactive = no such curve, though single readings can be large; an effect the other way counts as inactive or inconclusive.

SMILES	AmpC no deterg	AmpC inh detg	LmPK inhibitor	Giardia FBPA inh-1	RE007 growth inh	Tb PYK inh	LmPK inh confirm	others
Cc1ccc(-n2nnc(-c3cccnc3)n2)cc1	.	.	.	.	-13%	-1%	.
CCn1c(CSc2nnc3ccccn23)nc2cc(C(=O)O)ccc21	-16%	?	6%	-28%	-6%	1%	.
Nc1nnnn1CC(=O)N/N=C/C=C/c1ccccc1	-25%	0%	4%	1%	24%	1%	.
CC(C)c1ccc(NC(=O)CN2C(=O)COc3ccc(S(=O)(=O)N4CCCCC4)cc32)cc1	.	-3%	.	.	.	0%	.
Cc1ccc(Cn2c(CNC(=O)CCc3ccccc3)nc3cccnc32)cc1	.	4%	.	.	.	-7%	.
Cc1ccc(NC(=O)CNCc2ccccc2Cl)cc1S(=O)(=O)N(C)C	8%	-5%	-6%	22µM*	-6%	-10%	.	Giardia growth=?;Mammalian tox=-6%;Giardia FBPA inh-2=6%;Rabbit aldolase=2%;GAPDH counter=2%
CCN(CC)CCNC(=O)c1ccc2c(c1)NC(=O)C(CS(=O)(=O)Cc1ccc(F)cc1Cl)N2 (stereo not drawn)	.	-9%	.	.	.	8%[15.4 µM]	.
CCOc1ccc(OCC)c(NS(=O)(=O)c2ccc3c(c2)CCCN3C(C)=O)c1	.	1%	.	.	.	0%	.
CC(C)(C)OC(=O)CN(Cc1ccc(Cl)cc1)Cc1ccc([N+](=O)[O-])s1	.	.	.	.	.	1%	.
COc1cc(C(=O)Nc2ccc(-c3cc(C(F)(F)F)nn3-c3ccccc3)cc2)cc(OC)c1OC	.	3%	.	.	.	5%	.
Cc1ccnc(N2C(=O)c3ccccc3C2=O)c1	-17%	-6%	-6%	2%	2%	-1%	-14%
CCc1ccc(N2CCn3c2nc2c3c(=O)n(CCc3ccccc3)c(=O)n2C)cc1	.	1%	.	.	.	7%	.
Cc1cc(Br)ccc1OCCOCCN1CCCC1	13%	-7%	-5%	16µM*	-2%	11%	.	Giardia growth=2%[10.4 µM];Mammalian tox=-3%;Giardia FBPA inh-2=-7%;Rabbit aldolase=6%;GAPDH counter=-11%
Cc1ccc(N2/C(=N/c3nc(C)cc(C)n3)NC(=O)CC2C(=O)O)cc1 (stereo not drawn)	0%	3%	6%	-4%	24%	-21%	.
O=S(=O)(c1ccc(Cl)cc1)c1nc(-c2cccs2)oc1SCc1ccccc1F	.	5%	.	.	.	-1%	.
O=C(OCCN1CCOCC1)c1cccc(F)c1	-21%	9%	7%	-21%	8%	1%	.
CCOc1ccc(N(CC)S(=O)(=O)N2CCCC(C(=O)Nc3cc(Cl)ccc3C)C2)cc1 (stereo not drawn)	.	2%	.	.	.	6%	.
CCCCn1nnc(NC(=S)NC(=O)c2cccs2)n1	-17%	0%	-9%	?	.	-4%	.
Cc1cccc(NC(=O)c2sc3nc4c(cc3c2N)CCCCCC4)c1C	.	-5%	.	.	.	2%	.
CN1CCc2cccc3c2C1Cc1ccc(O)c(O)c1-3 (stereo not drawn)	-11%	?	3.2µM*	14µM*	12%	-3%	1%	Giardia growth=6%[10.4 µM];Mammalian tox=-18%;Giardia FBPA inh-2=?;Rabbit aldolase=?;GAPDH counter=-10%
O=c1c2ccccc2cnn1-c1nc2ccccc2[nH]1	-27%	3%	2.2µM*	-14%	?	13µM*	3.3µM*
O=C(Nc1ccccc1)Nc1ccccc1	.	.	.	-5%	-21%	?	.
Cc1cc(C)c(S(=O)(=O)n2ccc(-c3ccc(OCCN(C)c4ccccn4)cc3)n2)c(C)c1	96%	-10%	3%	4%	-4%	-5%	2%
Cc1cc(C)c2cc(C#N)c(NCCOC(=O)c3ccccc3C)nc2c1	-16%	3%	0%	-7%	-6%	4%	2%
O=C(c1ccccc1)n1c(=S)nc2ccccn21	-19%	?	4.5µM*	4%	-26%	?	18µM*
SMILES	AmpC no deterg	AmpC inh detg	LmPK inhibitor	Giardia FBPA inh-1	RE007 growth inh	Tb PYK inh	LmPK inh confirm	others
O=C(Cn1cc2c(n1)CCCC2)NCc1cccs1	-6%	?	13%	1%	-8%	3%	.
O=C(O)CCCCCn1c(SCC(=O)c2ccc(O)c(O)c2)nc2ccsc2c1=O	-18%	-10%	1%	4µM*	12%	0%	.	Giardia growth=4%[10.4 µM];Mammalian tox=3%;Giardia FBPA inh-2=-9%;Rabbit aldolase=-11%;GAPDH counter=20%
COc1ccc(OC)c(C2CC(=O)N3CN(c4cccc(Cl)c4)CSC3=C2C#N)c1 (stereo not drawn)	-45%	?	5%	3.5µM*	-11%	?	.	Giardia growth=21%;Mammalian tox=5%;Giardia FBPA inh-2=-17%;Rabbit aldolase=-24%;GAPDH counter=-19%
CCC(=O)N1CCc2cc(CNS(=O)(=O)c3cc(Cl)ccc3OC)ccc21	.	-5%	.	.	.	-6%	.
COC(=O)c1cccc2c1-c1ccccc1/C2=N\NC(N)=O	-6%	-4%	1%	10%	1%	-1%	.
O=C(NC(=S)N1CCN(c2ccc(O)cc2)CC1)c1cccs1	-14%	-6%	-5%	13µM*	-4%	-18%	.	Giardia growth=15%;Mammalian tox=14%;Giardia FBPA inh-2=-19%;Rabbit aldolase=-2%;GAPDH counter=19%
O=C1C=CC(=O)N1c1ccccc1N1C(=O)C=CC1=O	.	.	.	.	-14%	?	.
COc1ccc(S(=O)(=O)c2nnn(-c3ccccc3F)c2C)cc1	.	-1%	.	.	.	-14%	.
Cc1nnc(N/N=C/c2cccc(OCc3ccc(Cl)c(Cl)c3)c2)n1N	78%	-16%	-3%	18µM*	-7%	2%	.	Giardia growth=?;Mammalian tox=1%;Giardia FBPA inh-2=?;Rabbit aldolase=-19%;GAPDH counter=?
